For part of these data: Entries with a potency or affinity are not part of this list.

One assay relates to Staphylococcus aureus. In words: Antibacterial activity against Staphylococcus aureus MRSA ATCC 43300 (CO-ADD:GP_020); MIC in CAMBH media using NBS plates, by Resazurin F(560/590). It counts as functional. As to conditions: Concentration 20 uM, ASSAY_TEST Inhibition of Bacterial Growth, detection method Resazurin, Fluorescence (ex560/em590), MEDIA CAMHB, plate type 384well, CORNING #3640, time 18 hr.

In another assay the test system is Acinetobacter baumannii. In words: Antibacterial activity against Acinetobacter baumannii ATCC 19606 (CO-ADD:GN_034); MIC in CAMBH media using NBS plates, by Resazurin F(560/590). As to conditions: Concentration 20 uM, ASSAY_TEST Inhibition of Bacterial Growth, detection method Resazurin, Fluorescence (ex560/em590), MEDIA CAMHB, plate type 384well, CORNING #3640, time 18 hr. It is filed as functional. In general terms: Alamar Blue is a resazurin reagent that responds to reducing activity.

In another assay the test system is Escherichia coli. In words: Antibacterial activity against Escherichia coli ATCC 25922 (CO-ADD:GN_001); MIC in CAMBH media using NBS plates, by Resazurin F(560/590). The note with it: Concentration 20 uM, ASSAY_TEST Inhibition of Bacterial Growth, detection method Resazurin, Fluorescence (ex560/em590), MEDIA CAMHB, plate type 384well, CORNING #3640, time 18 hr. It is filed as functional.

For another assay, the system named is Klebsiella pneumoniae. As to conditions: Concentration 20 uM; ASSAY_TEST Inhibition of Bacterial Growth; detection method Absorption (OD600); MEDIA CAMHB; plate type 384well; NBS; CORNING #3640; time 18 hr.
For the next assay, the system named is Candida albicans. The note with it: 20 µM.
In the next assay the test system is Cryptococcus neoformans. As to conditions: Concentration 20 uM; ASSAY_TEST Inhibition of Fungal Growth; detection method Resazurin; Absorption (OD600-OD570); plate type 384well; NBS; CORNING #3640.

What is called Inhibition is the change of the read-out against control, counted positive when it falls. `COC(=O)C1=C(C(=O)OC)[C@@H]2CCC[C@H]1[C@H]1[C@@H]2N=NN1c1ccccc1`: the Inhibition with Staphylococcus aureus is 22.18%; in the assay on Acinetobacter baumannii, -12.99%; in the assay with Escherichia coli, 6.51%; in the assay on Klebsiella pneumoniae, 9.18%; in the assay with Candida albicans, 2.48%; in the assay with Cryptococcus neoformans it was 8.73%.
Take `Cc1cc(=O)[nH]c(N)n1`: the Inhibition in the assay with Staphylococcus aureus is 9.55%; with Acinetobacter baumannii, -6.26%; with Escherichia coli, 2.4%; with Klebsiella pneumoniae, 1.73%; in the assay with Candida albicans it was 3.77%; in the assay on Cryptococcus neoformans, -0.62%.
As to `OCC1(CO)CC2(C1)CC(CO)(CO)C2`, the Inhibition was 5.83% in the assay on Staphylococcus aureus; -10.2% with Acinetobacter baumannii; 9.77% in the assay with Escherichia coli; 7.41% with Klebsiella pneumoniae; -2% in the assay on Candida albicans; 1.54% in the assay with Cryptococcus neoformans.
In the case of `CCOc1ccc(NC(=O)C2CCCN(C)C2)cc1` (stereo not given), the Inhibition in the assay on Staphylococcus aureus is 8.6%; in the assay with Acinetobacter baumannii, 6.87%; in the assay with Escherichia coli, -2.25%; in the assay with Klebsiella pneumoniae, 20.11%; in the assay on Candida albicans, 9.11%; with Cryptococcus neoformans, -4.92%.
With `CCOC(=O)Cn1nc2oc(=O)c(CCN3CCN(c4ccccc4OC)CC3)c(C)c2c1C`, the Inhibition was 17.7% in the assay with Staphylococcus aureus; -3.04% in the assay on Acinetobacter baumannii; 11.66% in the assay with Escherichia coli; 16.06% in the assay with Klebsiella pneumoniae; 2.37% in the assay on Candida albicans; -3.33% in the assay on Cryptococcus neoformans.
Turning to `Nc1ccc(Br)cc1Br`, the Inhibition with Staphylococcus aureus is 10.2%; with Acinetobacter baumannii, 5.55%; with Escherichia coli, 2.13%; in the assay with Klebsiella pneumoniae, 7.43%; in the assay with Candida albicans, 6.15%; in the assay on Cryptococcus neoformans, -7%.
Consider `CN(C)c1ccc(/C=N/NC(=O)c2cnc3ccccc3c2)cc1`, for which the Inhibition amounted to 17.84% in the assay with Staphylococcus aureus; 9.63% with Acinetobacter baumannii; 3.71% with Escherichia coli; 14.91% in the assay with Klebsiella pneumoniae; 2.44% in the assay with Candida albicans; 3.68% with Cryptococcus neoformans.
In the case of `O=C(OCC1CCC=CO1)C1CCC=CO1` (stereo not given), the Inhibition was 6.99% with Staphylococcus aureus; -10.56% in the assay on Acinetobacter baumannii; 3.07% with Escherichia coli; 7.72% in the assay with Klebsiella pneumoniae; 0.31% with Candida albicans; -9.47% in the assay with Cryptococcus neoformans.
As for `Clc1ccc(/C=C/c2nc(Cl)c(-c3ccc(Cl)cc3)c(Cl)n2)cc1`, the Inhibition is 8.11% in the assay with Staphylococcus aureus; 11.58% with Acinetobacter baumannii; 9.97% in the assay with Escherichia coli; 19.84% in the assay with Klebsiella pneumoniae; 4.64% in the assay with Candida albicans; -12.98% in the assay on Cryptococcus neoformans.
Consider `O=C(CN1CCOCC1)N1CCOCC1`, for which the Inhibition with Staphylococcus aureus was 15.46%; in the assay with Acinetobacter baumannii, -15.04%; in the assay with Escherichia coli, 7.84%; with Klebsiella pneumoniae, 3.48%; with Candida albicans, -1.35%; in the assay with Cryptococcus neoformans, -8.59%.
For the molecule `O[C@@H](c1cc(-c2ccc(C(F)(F)F)cc2)nc(C(F)(F)F)c1)[C@H]1CCCCN1`, the Inhibition in the assay on Staphylococcus aureus was 4.92%; in the assay with Acinetobacter baumannii, 7.22%; with Escherichia coli it was 8.91%; with Klebsiella pneumoniae, 19.18%; with Candida albicans, 3.72%; in the assay on Cryptococcus neoformans, -3.44%.
As to `OCCN1CCSC1=S`, the Inhibition in the assay with Staphylococcus aureus was 15.14%; in the assay on Acinetobacter baumannii, -9.39%; in the assay with Escherichia coli, 8.07%; with Klebsiella pneumoniae it was 16.39%; in the assay with Candida albicans it was 1.12%; in the assay on Cryptococcus neoformans, -6.82%.
`COc1ccc2nc(-c3ccc(Cl)cc3)cc(C(=O)O)c2c1`: the Inhibition with Staphylococcus aureus is -2.13%; with Acinetobacter baumannii, -6.37%; with Escherichia coli, 6.47%; in the assay on Klebsiella pneumoniae, 11.49%; with Candida albicans it was 35.6%; in the assay on Cryptococcus neoformans it was -9.35%.
For `Nc1ccc(C(=O)Nc2ccc(Nc3ccncc3)cc2)cc1`, the Inhibition in the assay with Staphylococcus aureus is -3.72%; in the assay on Acinetobacter baumannii, 6.97%; in the assay with Escherichia coli, -13.54%; in the assay with Klebsiella pneumoniae, 10.04%; in the assay with Candida albicans, 2.67%; in the assay with Cryptococcus neoformans, -0.31%.
Consider `N#Cc1c(N)nc(N)nc1Nc1ccc(Br)cc1`, for which the Inhibition with Staphylococcus aureus is 13.29%; in the assay on Acinetobacter baumannii it was -8.2%; in the assay with Escherichia coli it was -5.32%; in the assay with Klebsiella pneumoniae, 20.88%; in the assay on Candida albicans, 2.67%; with Cryptococcus neoformans it was -16.04%.
For the molecule `Cc1nnc(Cc2ccccc2)c2[nH]nc(C)c12`, the Inhibition with Staphylococcus aureus is 16.17%; in the assay on Acinetobacter baumannii it was 11.32%; with Escherichia coli, 1.75%; in the assay on Klebsiella pneumoniae, 14.15%; with Candida albicans, 5.79%; with Cryptococcus neoformans, -4.44%.
In the case of `Oc1ccc2ccccc2c1/N=N/c1ccc(F)cc1`, the Inhibition in the assay with Staphylococcus aureus is 3.11%; in the assay with Acinetobacter baumannii it was 4.07%; in the assay with Escherichia coli, -0.77%; in the assay on Klebsiella pneumoniae it was 13.5%; in the assay on Candida albicans, -3.66%; in the assay with Cryptococcus neoformans it was -8.4%.
For `CC(=O)O.N=c1ccn2c(n1)OC1C(O)C(CO)OC12` (stereo not given), the Inhibition in the assay with Staphylococcus aureus is 0.21%; in the assay with Acinetobacter baumannii it was -10.07%; in the assay on Escherichia coli, 8.11%; in the assay on Klebsiella pneumoniae, 17.17%; with Candida albicans it was -0.52%; in the assay on Cryptococcus neoformans, -12.02%.
Consider `Clc1nc(Oc2ccccc2)nc(-c2cn(-c3ccccc3)c3ccccc23)n1`, for which the Inhibition in the assay on Staphylococcus aureus is 2.81%; with Acinetobacter baumannii, 4.85%; in the assay on Escherichia coli it was 6.07%; with Klebsiella pneumoniae, 3.03%; in the assay with Candida albicans, -0.88%; in the assay on Cryptococcus neoformans it was -13%.
For `O=[N+]([O-])c1cccnc1Oc1cc(Cl)c(Cl)cc1Cl`, the Inhibition is 13.29% with Staphylococcus aureus; 1.57% in the assay with Acinetobacter baumannii; 1.62% in the assay on Escherichia coli; 4.9% in the assay with Klebsiella pneumoniae; 1.25% with Candida albicans; -4.41% with Cryptococcus neoformans.
For `COC(=O)c1cc(C)nc2c(C)cc3[nH]c4ccccc4c3c12`, the Inhibition with Staphylococcus aureus is -3.37%; in the assay on Acinetobacter baumannii, -0.23%; in the assay with Escherichia coli, -15.24%; with Klebsiella pneumoniae, 17.6%; with Candida albicans, 8.78%; with Cryptococcus neoformans, 0.02%.
As to `CC(=O)NC1=C/C(=C\[N+](=O)[O-])C=C1O`, the Inhibition in the assay on Staphylococcus aureus was -1.13%; in the assay with Acinetobacter baumannii, 0.39%; in the assay with Escherichia coli, 10.35%; in the assay on Klebsiella pneumoniae, 11.59%; in the assay on Candida albicans, 0.53%; in the assay with Cryptococcus neoformans it was -2.2%.
`COC1OC2COC(c3ccccc3)OC2C(=O)C1NC(=O)c1ccccc1` (stereo not given): the Inhibition with Staphylococcus aureus is 8.72%; in the assay with Acinetobacter baumannii it was 4.09%; in the assay on Escherichia coli, 10.65%; in the assay on Klebsiella pneumoniae it was 10.3%; with Candida albicans it was 2.12%; in the assay with Cryptococcus neoformans it was -18.55%.
Turning to `CN(C)c1ccc(/N=N\c2cccc3ccoc23)cc1`, the Inhibition in the assay with Staphylococcus aureus was -15.18%; in the assay with Acinetobacter baumannii, -4.75%; in the assay with Escherichia coli, -16.41%; with Klebsiella pneumoniae, -3.95%; with Candida albicans, 3.86%; in the assay with Cryptococcus neoformans, -4.24%.
Take `S=C(Sc1ccc(Cl)cc1)Sc1ccc(Cl)cc1`: the Inhibition in the assay with Staphylococcus aureus is -6.64%; in the assay with Acinetobacter baumannii it was 10.03%; with Escherichia coli, 10.65%; in the assay on Klebsiella pneumoniae it was 7.47%; with Candida albicans it was 2.15%; with Cryptococcus neoformans, -8.72%.
